DUX4 inh: blocks DUX4-driven transcriptional activation. 293T-iDUX4 ZSCAN4-Gaussia luciferase reporter, 24 h; hits give low values. activity change, negative = inhibition, % (no concentration beside the values). hit rate 0.8% among 37,000;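 active = mean inhibition of at least 10% in the main channel, exceeding the control channel by a set limit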;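 also: 0% = median of neutral control wells and -100% = median of positive control wells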
Active calls of the source: *; ! = not active in a repeat. Many of the other results were omitted from the sample, so hits are more common in it than they were.

SMILES	DUX4 inh
COc1ccc2c3c([nH]c2c1)[C@H](CO)N(C(=O)Nc1ccc(F)cc1)CC31CN(S(C)(=O)=O)C1	6.9
C[C@@H]1CN([C@H](C)CO)C(=O)c2c(c3ccccc3n2C)-c2ccccc2CO[C@@H]1CN(C)C(=O)Nc1ccccc1C(F)(F)F	-1.1
C[C@@H]1CN([C@@H](C)CO)C(=O)c2cc(NS(=O)(=O)c3cn(C)cn3)ccc2O[C@@H](C)CCCCO[C@@H]1CN(C)C(=O)c1ccncc1	0.8
O=C(C1CCC1)N1CC2(C1)[C@H](c1ccccc1)[C@H](CO)N2C(=O)c1cccnc1	4.6
COc1ccc([C@@H]2C/C=C\C[C@H](c3ccc(F)cc3)NC(=O)CCC(=O)N2)c(OC)c1	0.7
COc1ccc(-c2ccc(C3[C@@H]4CN(S(=O)(=O)c5ccccc5C)C[C@H]3N4)cc2)cc1 (some centres not stated)	-42.4*!
CCCC#Cc1ccc([C@H]2[C@H]3CN(Cc4ccncc4)CCCCN3[C@H]2CO)cc1	-8.9
CN(C)C(=O)c1cccc(-c2ccc(C3[C@H]4CNC[C@@H]3N4S(=O)(=O)Cc3ccccc3)cc2)c1 (some centres not stated)	8.9
CCCNC(=O)N1CC2(C1)CN(C(=O)COC)[C@@H](CO)c1c2c2ccc(OC)cc2n1C	18.2
COc1ccccc1C#Cc1ccc2c(c1)[C@H]1[C@H](CCN1C(=O)CN1CCOCC1)[C@H](CO)N2	-20.6*
C[C@@H]1CN([C@H](C)CO)C(=O)c2c(c3ccccc3n2C)-c2ccccc2CO[C@@H]1CN(C)C(=O)c1ccc(F)cc1	-5.5
O=S(=O)(Cc1ccccc1)N1CCCCN2[C@@H](CO)[C@@H](c3ccc(-c4cccnc4)cc3)[C@@H]2C1	-7.7
CC(=O)N1CC(=O)N2[C@H](CO)[C@@H](c3ccc(C#Cc4cccnc4)cc3)[C@@H]2C1	-4.5
CN(C)C(=O)[C@H]1[C@H](CO)[C@H]2Cn3c(ccc(C4=CCCCC4)c3=O)[C@H]2N1Cc1ccc2c(c1)OCO2	5.9
CCCNC(=O)N1CC2(C1)CN(Cc1ccc(F)cc1)[C@@H](CO)c1[nH]c3cc(OC)ccc3c12	-2.5
O=C(CN1CCOCC1)N1CCCCN2[C@H](CO)[C@H](c3ccc(/C=C/c4ccccc4)cc3)[C@H]2C1	5.1
COc1cccc(CN2CCCCN3[C@@H](CO)[C@@H](c4ccc(C#Cc5cccnc5)cc4)[C@@H]3C2)c1	-36.3*
CCS(=O)(=O)N1CCCCN2[C@H](CO)[C@@H](c3ccc(-c4ccccc4C)cc3)[C@@H]2C1	9.6
CN1CCCCN2[C@@H](CO)[C@H](c3ccc(C#Cc4ccccc4F)cc3)[C@@H]2C1	2.0
CN1CCCCN2[C@H](CO)[C@H](c3ccc(C#CC4(O)CCCC4)cc3)[C@@H]2C1	25.0
CCS(=O)(=O)Nc1ccc2c(c1)C(=O)N(C)[C@@H]1CC[C@@H](CC(=O)NC)O[C@@H]1CO2	1.7
O=C(C[C@H]1CC[C@@H](NC(=O)C2CCOCC2)[C@@H](CO)O1)NCc1ccccc1Cl	1.1
Fc1ccccc1-c1ccc(C2[C@@H]3CN(Cc4ccccc4)C[C@H]2N3)cc1 (some centres not stated)	-24.5*!
C[C@@H]1CN([C@H](C)CO)C(=O)c2c(c3ccccc3n2C)-c2ccccc2CO[C@@H]1CN(C)C(=O)[C@@H]1CCCN1C	3.4
C[C@@H]1CN([C@H](C)CO)C(=O)c2cc(NS(C)(=O)=O)ccc2O[C@@H](C)CCCCO[C@@H]1CN(C)S(=O)(=O)c1ccccc1	-1.2
SMILES	DUX4 inh
O=C(C[C@H]1CC[C@@H]2[C@H](COC[C@@H](O)CN2Cc2nccs2)O1)NCc1ccc(Cl)cc1	1.2
O=C(NC1CCCCC1)N1CC(=O)N2[C@H](CO)[C@H](c3ccc(-c4cccc(F)c4)cc3)[C@H]2C1	-4.5
O=C(C1CC1)N1CC2(C1)[C@@H](c1ccccc1)[C@@H](CO)N2Cc1ccccc1F	-1.6
COCC#Cc1ccc([C@H]2[C@@H](CO)N3CCCCN(S(=O)(=O)c4ccc(OC)cc4)C[C@H]23)cc1	2.7
CCCC(=O)N1CCC2(CC1)CN(Cc1ccc(Cl)cc1)[C@@H](CO)c1[nH]c3cc(OC)ccc3c12	-50.4*
C[C@H](CO)N1C[C@H](C)[C@@H](CN(C)Cc2ccccc2)OCCCC[C@H](C)Oc2ccc(NC(=O)Nc3ccc(F)cc3)cc2C1=O	-2.7
C[C@H](CO)N1C[C@H](C)[C@@H](CN(C)C(=O)Nc2ccccc2C(F)(F)F)OCc2ccccc2-c2c(n(C)c3ccccc23)C1=O	-5.6
N#Cc1ccc(-c2ccc([C@H]3[C@H](CO)N4CCCCN(C(=O)Nc5ccc(F)cc5)C[C@@H]34)cc2)cc1	9.7
COc1cccc(S(=O)(=O)N2CCCCN3[C@H](CO)[C@H](c4ccc(C#CCC(C)C)cc4)[C@@H]3C2)c1	-48.8*
COc1ccc(C#Cc2ccc([C@H]3[C@H]4CN(Cc5ccccc5F)CCCCN4[C@H]3CO)cc2)cc1	-21.4*

Compound activity as filed in PubChem BioAssay.
